# Results filed as inconclusive are left out. Entries that show only a call come without a potency. Active and inactive are the calls of the source. Calls come from the whole dose curve; as a rule, active = well fitted inhibition curve with a large enough effect; inconclusive = small, poorly fitted or top-dose-only effect; inactive = no such curve, though single readings can be large or run the other way. Where a SMILES comes first, the peptide text is derived from it. Bridges are numbered along the chain shown (N, C = ends). [ ]: non-standard residue; d: D form. The star is where a group is joined. X1 = CCC(C)C(N)C1=NC(C(=O)*)CS1; dOrn = NCCC[C@@H](N)C(=O)O
# Experiment: P-glycoprotein substrates identified in KB-3-1 adenocarcinoma cell line, qHTS therapeutic library screen (AID 1346986); note: nearly all actives have a fitted effect of over 60% in size
# Conditions: KB-3-1 parental cells viability, CellTiter-Glo, 72 h; series mostly up to 44.5 µM
# Method in brief: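 Using luminescence to quantify ATP, parental and P-gp-overexpressing KB cells were compared after 72 h compound titration. KB-8-5-11 was also run with the P-gp inhibitor tariquidar.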
row,Compound,Potency
1,COC(=O)C1(Cc2ccc(O)cc2)OC(=O)C(OC)=C1c1ccc(O)cc1 (configuration not stated),inactive
2,CC(=O)C1CCC2(C)C3=C(CCC12C)C1(C)CCC(=O)C(C)(C)C1CC3 (configuration not stated),inactive
3,CC1(C)OC(=O)C(OCC2CC2)=C1c1ccc(S(C)(=O)=O)cc1,inactive
4,CC(=O)N[C@H](Cc1ccc(O)cc1)C(=O)N[C@H](CCCN=C(N)N)C(=O)N[C@H](Cc1ccccc1)C(N)=O (Ac-[dY]-[dR]-[dF]-NH2),inactive
5,CC(=O)NCCCCn1c2c(c3ccccc31)C(=O)NCC2,inactive
6,CC(=O)OC1C=C(C(=O)O)C2(CO)CCC(C)C(C)(CCc3ccoc3)C2C1 (configuration not stated),inactive
7,CC1(C)CC[C@]2(C(=O)O)CC[C@]3(C)C(=CCC4[C@@]5(C)CC[C@H](O[C@@H]6O[C@H](C(=O)O)[C@@H](O)[C@H](O)[C@H]6O)C(C)(CO)C5CC[C@]43C)C2C1 (some centres not stated),inactive
8,O=c1c2cccnc2n(-c2cccc([N+](=O)[O-])c2)c(=O)n1Cc1ccncc1,inactive
9,CC1=C2CC3OC3(C)CCC3OC3(C)CC2OC1=O (configuration not stated),inactive
10,COC(=O)CC1(O)C(=O)Nc2ccccc21 (configuration not stated),inactive
11,C/C=C(/C)C(=O)O[C@H]1C=C(C)C[C@H](OC(=O)c2ccc(O)cc2)C2[C@](O)(C(C)C)CC[C@@]21C (some centres not stated),inactive
12,CC(=O)O[C@@H]1[C@H]2[C@@H](OC(=O)c3ccccc3)[C@@H](C)C[C@]2(O)[C@H](OC(C)=O)[C@@]2(C)[C@@H]3CC(C)(C)C(=O)[C@]3(OC(C)=O)C[C@@]12C,inactive
13,COc1ccc(C(O[C@@H]2O[C@H](CO)[C@@H](O)[C@H](O)[C@H]2O)C(CO)Oc2ccc(/C=C/CO)cc2OC)cc1O (some centres not stated),inactive
14,COc1ccc2c(c1O)OC[C@H]1c3ccc(O)cc3O[C@@H]21,inactive
15,COc1cc(/C=C/C(=O)OC2CC(C)=C(C(=O)O)/C2=C/CO[C@@H]2O[C@H](CO)[C@@H](O)[C@H](O)[C@H]2O)ccc1O (some centres not stated),inactive
16,CO/N=C(/C(=O)N[C@@H]1C(=O)N2C(C(=O)O)=C(CSC(=O)c3ccco3)CS[C@H]12)c1csc(N)n1,inactive

row,Compound,Potency
1,O=C1Nc2ccc(O)cc2O[C@H]1O[C@@H]1O[C@H](CO)[C@@H](O)[C@H](O)[C@H]1O,inactive
2,CCOC(=O)[C@H]1O[C@@H]1C(=O)N[C@@H](CC(C)C)C(=O)NCCC(C)C,inactive
3,NCCCC[C@H](NC(=O)[C@@H]1Cc2ccccc2CN1C(=O)CCC(=O)c1ccccc1)C(=O)NCC(c1ccccc1)c1ccccc1,inactive
4,CCN[C@@H]1C[C@H](N)[C@@H](O[C@H]2OC(CN)=CC[C@H]2N)[C@H](O)[C@H]1O[C@H]1OC[C@](C)(O)[C@H](NC)[C@H]1O,inactive
5,CN1C(=O)c2ccccc2-n2c(nc3ccccc3c2=O)/C1=C/c1ccccc1,inactive
6,CNC(=O)c1ccc2cc([C@@]3(O)CCn4cncc43)ccc2c1,inactive
7,COc1c(C)c(OCC=C(C)C)cc2c1C(=O)NC2=O,inactive
8,CCOc1ccc(-c2ccc(Cn3c(CC(C)(C)C(=O)O)c(SC(C)(C)C)c4cc(OCc5ccc(C)cn5)ccc43)cc2)cn1,inactive
9,COC1CC(=O)CCC(C)OC(=O)CC1O (configuration not stated),inactive
10,C[C@H]1[C@H](C)CC[C@]2(C(=O)O)CC[C@]3(C)C(=CC[C@@H]4[C@@]5(C)C[C@@H](O)[C@H](O)[C@@](C)(CO)[C@@H]5CC[C@]43C)[C@H]12,inactive
11,CCC(C)C(N)C1=NC(C(=O)N[C@@H](CC(C)C)C(=O)N[C@H](CCC(=O)O)C(=O)N[C@H](C(=O)N[C@H]2CCCCNC(=O)[C@H](CC(N)=O)NC(=O)[C@@H](CC(=O)O)NC(=O)[C@H](Cc3cnc[nH]3)NC(=O)[C@@H](Cc3ccccc3)NC(=O)[C@H]([C@@H](C)CC)NC(=O)[C@@H](CCCN)NC2=O)[C@@H](C)CC)CS1 (some centres not stated) (X1-L[dE]IK[dOrn]I[dF]H[dD]N; lactam 4-C),inactive
12,CC1CCC23COC(=O)C2=CC(O)CC3C1(C)CCC1=CC(=O)OC1O (configuration not stated),inactive
13,OC[C@H]1O[C@@H](Oc2cc(O)cc(/C=C/c3ccc(O)cc3)c2)[C@H](O)[C@@H](O)[C@@H]1O,inactive
14,CC(=O)NC(CCC(=O)O)C(=O)NCCc1ccc(O)cc1 (configuration not stated),inactive
15,C[C@@H]1O[C@@H](OC[C@H]2O[C@@H](OCCc3ccccc3)[C@H](O)[C@@H](O)[C@@H]2O)[C@H](O)[C@H](O)[C@H]1O,inactive
16,CC1=CC(=O)C2C(C)(C)CC(O)CC2(C)C1CO (configuration not stated),inactive

# — PubChem BioAssay (NCATS)
